65 sequences from paper PMC9838217, “Structure of SALL4 zinc finger domain reveals link between AT-rich DNA binding and Okihiro syndrome” can be followed below.

Where a chain is given by its changes, count along the chain named.

The target in assay [1] is T1, SALL4 ZFC4 R900W (HT-SELEX) (Mus musculus, UniProt Q8BX22 870-940, R900W).
T1 sequence: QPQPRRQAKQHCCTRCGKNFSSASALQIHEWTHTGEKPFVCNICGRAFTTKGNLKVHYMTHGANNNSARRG
As to the kind of experiment: HT-SELEX; high values mean tight binding. To be noted: protein: recombinant; vector His6-GST; dsDNA, one strand shown. Put shortly: (§1)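 DNA from a random library (1.5 µg in the first cycle, 200 ng afterwards) was incubated with purified recombinant mouse SALL4 zinc finger cluster 4, residues 870–940 (1 µg), for 10 min at room temperature in 100 µl buffer: 10 mM Tris–HCl pH 7.5, 50 mM NaCl, poly(dI-dC), DTT. Bound complexes were pulled down on Ni2+ beads, washed and PCR-amplified, and the selection was repeated for up to 6 cycles in triplicate. MiSeq reads were scanned for 6-mers, and binding signal is each canonical k-mer's read fraction as fold change over the initial random library.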

Assay [2] deals with T2, SALL4 ZFC4 G921D (HT-SELEX) (Mus musculus, UniProt Q8BX22 870-940, G921D).
T2 sequence: T1 sequence with W31R, G52D
Briefly: HT-SELEX; high values mean tight binding. The note with it: protein: recombinant; vector His6-GST; dsDNA, one strand shown. The gist of the method:
as §1

Consider CACCCG, for which the values for the binding signal in assay [1] and in assay [2] were 0.244 ± 0.0244 fold-change vs cycle 0 and 0.342 ± 0.0506 fold-change vs cycle 0, respectively.

Turning to AACGCG, the binding signal in assay [1] was found to be 0.226 ± 0.0175 fold-change vs cycle 0; in assay [2] it was 0.329 ± 0.0589 fold-change vs cycle 0.

As for ACTGCG, the binding signal in assay [1] was 0.289 ± 0.0171 fold-change vs cycle 0; in assay [2] it was 0.407 ± 0.0604 fold-change vs cycle 0.

Turning to TCCGCA, the binding signal in assay [1] came out at 0.269 ± 0.0199 fold-change vs cycle 0; in assay [2], 0.408 ± 0.0556 fold-change vs cycle 0.

In the case of GCACCC, the binding signal came to 0.1961 ± 0.000728 fold-change vs cycle 0 in assay [1] and 0.322 ± 0.0644 fold-change vs cycle 0 in assay [2].

Consider GCAGCC, for which the binding signal in assay [1] was 0.112 ± 0.0161 fold-change vs cycle 0; in assay [2], 0.221 ± 0.0775 fold-change vs cycle 0.

In the case of CCAGGG, the figures for the binding signal in assay [1] and in assay [2] were 0.305 ± 0.0286 fold-change vs cycle 0 and 0.408 ± 0.0718 fold-change vs cycle 0, respectively.

Regarding GGCCAA, the binding signal was 0.221 ± 0.00964 fold-change vs cycle 0 in assay [1] and 0.358 ± 0.0813 fold-change vs cycle 0 in assay [2].

Consider CGCCAC, for which the binding signal in assay [1] is 0.103 ± 0.0044 fold-change vs cycle 0; in assay [2], 0.216 ± 0.0502 fold-change vs cycle 0.

In the case of ACTGGC, the binding signal in assay [1] was found to be 0.318 ± 0.0103 fold-change vs cycle 0; in assay [2] it was 0.448 ± 0.0505 fold-change vs cycle 0.

As for GGCACA, the binding signal amounted to 0.256 ± 0.0249 fold-change vs cycle 0 in assay [1] and 0.414 ± 0.0716 fold-change vs cycle 0 in assay [2].

As to GCGCTA, the figures for the binding signal in assay [1] and in assay [2] were 0.156 ± 0.0119 fold-change vs cycle 0 and 0.291 ± 0.093 fold-change vs cycle 0, respectively.

As for ACGCCA, the values for the binding signal in assay [1] and in assay [2] were 0.244 ± 0.0178 fold-change vs cycle 0 and 0.368 ± 0.0567 fold-change vs cycle 0, respectively.

As for CTGCCA, the results for the binding signal in assay [1] and in assay [2] were 0.304 ± 0.0171 fold-change vs cycle 0 and 0.451 ± 0.0863 fold-change vs cycle 0, respectively.

For GCCCCA, the results for the binding signal in assay [1] and in assay [2] were 0.158 ± 0.0152 fold-change vs cycle 0 and 0.275 ± 0.0854 fold-change vs cycle 0, respectively.

For the sequence CCGACA, the values for the binding signal in assay [1] and in assay [2] were 0.311 ± 0.0211 fold-change vs cycle 0 and 0.462 ± 0.0665 fold-change vs cycle 0, respectively.

As to CCCAGG, the binding signal amounted to 0.297 ± 0.008 fold-change vs cycle 0 in assay [1] and 0.401 ± 0.05 fold-change vs cycle 0 in assay [2].

On to CATGCG, for which the binding signal turned out to be 0.296 ± 0.011 fold-change vs cycle 0 in assay [1] and 0.441 ± 0.076 fold-change vs cycle 0 in assay [2].

As for TCGCCA, the results for the binding signal in assay [1] and in assay [2] were 0.213 ± 0.00577 fold-change vs cycle 0 and 0.371 ± 0.0688 fold-change vs cycle 0, respectively.

In the case of CAAGCG, the binding signal stood at 0.313 ± 0.0138 fold-change vs cycle 0 in assay [1] and 0.452 ± 0.0669 fold-change vs cycle 0 in assay [2].

With CCCCAC, the binding signal came out at 0.272 ± 0.0152 fold-change vs cycle 0 in assay [1] and 0.375 ± 0.0668 fold-change vs cycle 0 in assay [2].

For AGCCCA, the binding signal in assay [1] came to 0.323 ± 0.00919 fold-change vs cycle 0; in assay [2], 0.465 ± 0.0703 fold-change vs cycle 0.

Consider CCCGCG, for which the values for the binding signal in assay [1] and in assay [2] were 0.0543 ± 0.006 fold-change vs cycle 0 and 0.134 ± 0.057 fold-change vs cycle 0, respectively.

Regarding GACCGC, the results for the binding signal in assay [1] and in assay [2] were 0.124 ± 0.0133 fold-change vs cycle 0 and 0.245 ± 0.0713 fold-change vs cycle 0, respectively.

AGCACG: the values for the binding signal in assay [1] and in assay [2] were 0.337 ± 0.0173 fold-change vs cycle 0 and 0.468 ± 0.0696 fold-change vs cycle 0, respectively.

On to ACCGCC, for which the binding signal in assay [1] stood at 0.117 ± 0.0115 fold-change vs cycle 0; in assay [2] it was 0.235 ± 0.0718 fold-change vs cycle 0.

Turning to AGTCGC, the binding signal in assay [1] turned out to be 0.244 ± 0.0172 fold-change vs cycle 0; in assay [2], 0.386 ± 0.0654 fold-change vs cycle 0.

On to AAGCCC, for which the values for the binding signal in assay [1] and in assay [2] were 0.353 ± 0.015 fold-change vs cycle 0 and 0.475 ± 0.062 fold-change vs cycle 0, respectively.

As to TCGCGA, the binding signal in assay [1] is 0.248 ± 0.0259 fold-change vs cycle 0; in assay [2] it was 0.374 ± 0.0699 fold-change vs cycle 0.

In the case of GTGCCA, the figures for the binding signal in assay [1] and in assay [2] were 0.266 ± 0.0277 fold-change vs cycle 0 and 0.416 ± 0.0672 fold-change vs cycle 0, respectively.

Take ATGGGC: the binding signal turned out to be 0.3096 ± 0.00283 fold-change vs cycle 0 in assay [1] and 0.446 ± 0.0581 fold-change vs cycle 0 in assay [2].

Consider CGCAGA, for which the binding signal in assay [1] was 0.265 ± 0.0309 fold-change vs cycle 0; in assay [2] it was 0.379 ± 0.0778 fold-change vs cycle 0.

As for CGACAC, the binding signal in assay [1] was 0.316 ± 0.0105 fold-change vs cycle 0; in assay [2], 0.48 ± 0.0742 fold-change vs cycle 0.

Consider GCGTCC, for which the figures for the binding signal in assay [1] and in assay [2] were 0.152 ± 0.014 fold-change vs cycle 0 and 0.258 ± 0.0705 fold-change vs cycle 0, respectively.

Regarding ATACGA, the binding signal was determined as 1.27 ± 0.0333 fold-change vs cycle 0 in assay [1] and 1.26 ± 0.0263 fold-change vs cycle 0 in assay [2].

Turning to CGATGC, the results for the binding signal in assay [1] and in assay [2] were 0.312 ± 0.0118 fold-change vs cycle 0 and 0.454 ± 0.0801 fold-change vs cycle 0, respectively.

As to CGCTTC, the binding signal in assay [1] was 0.316 ± 0.00396 fold-change vs cycle 0; in assay [2], 0.452 ± 0.0563 fold-change vs cycle 0.

For ACGCGT, the binding signal in assay [1] is 0.28 ± 0.0448 fold-change vs cycle 0; in assay [2] it was 0.366 ± 0.0637 fold-change vs cycle 0.

For AGGGGC, the values for the binding signal in assay [1] and in assay [2] were 0.195 ± 0.00634 fold-change vs cycle 0 and 0.332 ± 0.0629 fold-change vs cycle 0, respectively.

On to CGCTAC, for which the binding signal was determined as 0.3 ± 0.026 fold-change vs cycle 0 in assay [1] and 0.426 ± 0.0556 fold-change vs cycle 0 in assay [2].

Take AAGGGC: the binding signal in assay [1] came to 0.343 ± 0.00573 fold-change vs cycle 0; in assay [2], 0.488 ± 0.064 fold-change vs cycle 0.

For the sequence AACGCC, the binding signal is 0.242 ± 0.0243 fold-change vs cycle 0 in assay [1] and 0.377 ± 0.0751 fold-change vs cycle 0 in assay [2].

For CGCGGC, the binding signal in assay [1] was 0.0238 ± 0.000376 fold-change vs cycle 0; in assay [2], 0.0986 ± 0.055 fold-change vs cycle 0.

As for AGCGTC, the binding signal in assay [1] came out at 0.301 ± 0.0204 fold-change vs cycle 0; in assay [2], 0.444 ± 0.0717 fold-change vs cycle 0.

Regarding CGAACG, the binding signal in assay [1] was found to be 0.36 ± 0.0176 fold-change vs cycle 0; in assay [2], 0.474 ± 0.087 fold-change vs cycle 0.

Consider GATCGC, for which the binding signal in assay [1] is 0.301 ± 0.0313 fold-change vs cycle 0; in assay [2] it was 0.461 ± 0.0896 fold-change vs cycle 0.

With TCGGCA, the binding signal in assay [1] stood at 0.208 ± 0.0109 fold-change vs cycle 0; in assay [2], 0.351 ± 0.0637 fold-change vs cycle 0.

For the sequence CTGCGC, the binding signal worked out at 0.08 ± 0.0196 fold-change vs cycle 0 in assay [1] and 0.173 ± 0.0775 fold-change vs cycle 0 in assay [2].

As for CGCGTC, the values for the binding signal in assay [1] and in assay [2] were 0.112 ± 0.0164 fold-change vs cycle 0 and 0.207 ± 0.0615 fold-change vs cycle 0, respectively.

For the sequence ATCGCC, the values for the binding signal in assay [1] and in assay [2] were 0.24 ± 0.00657 fold-change vs cycle 0 and 0.401 ± 0.088 fold-change vs cycle 0, respectively.

As to CTGTGC, the binding signal in assay [1] came to 0.34 ± 0.0263 fold-change vs cycle 0; in assay [2], 0.471 ± 0.046 fold-change vs cycle 0.

For CTCCGC, the binding signal in assay [1] was 0.169 ± 0.0169 fold-change vs cycle 0; in assay [2] it was 0.271 ± 0.0458 fold-change vs cycle 0.

Turning to CGGACC, the binding signal turned out to be 0.198 ± 0.0105 fold-change vs cycle 0 in assay [1] and 0.315 ± 0.0637 fold-change vs cycle 0 in assay [2].

As for CCAGGC, the results for the binding signal in assay [1] and in assay [2] were 0.174 ± 0.0159 fold-change vs cycle 0 and 0.302 ± 0.0679 fold-change vs cycle 0, respectively.

As for GCGCGC, the binding signal in assay [1] was determined as 0.0165 ± 0.00409 fold-change vs cycle 0; in assay [2] it was 0.0747 ± 0.0529 fold-change vs cycle 0.

For the sequence GTCGGA, the binding signal in assay [1] is 0.35 ± 0.00494 fold-change vs cycle 0; in assay [2], 0.501 ± 0.0597 fold-change vs cycle 0.

Regarding GGCAGA, the binding signal in assay [1] was found to be 0.306 ± 0.0166 fold-change vs cycle 0; in assay [2], 0.438 ± 0.0703 fold-change vs cycle 0.

For the sequence ACCGCG, the binding signal in assay [1] amounted to 0.099 ± 0.00138 fold-change vs cycle 0; in assay [2], 0.205 ± 0.0665 fold-change vs cycle 0.

On to CCGGGC, for which the results for the binding signal in assay [1] and in assay [2] were 0.0594 ± 0.00905 fold-change vs cycle 0 and 0.152 ± 0.0608 fold-change vs cycle 0, respectively.

As to GCGCAA, the results for the binding signal in assay [1] and in assay [2] were 0.123 ± 0.00425 fold-change vs cycle 0 and 0.249 ± 0.0828 fold-change vs cycle 0, respectively.

CCGCGA: the figures for the binding signal in assay [1] and in assay [2] were 0.102 ± 0.00288 fold-change vs cycle 0 and 0.221 ± 0.0689 fold-change vs cycle 0, respectively.

With ACGCGG, the results for the binding signal in assay [1] and in assay [2] were 0.111 ± 0.0165 fold-change vs cycle 0 and 0.205 ± 0.0613 fold-change vs cycle 0, respectively.

With AGCGGG, the binding signal in assay [1] was 0.168 ± 0.0263 fold-change vs cycle 0; in assay [2], 0.277 ± 0.0671 fold-change vs cycle 0.

GCCAGC: the binding signal worked out at 0.102 ± 0.00774 fold-change vs cycle 0 in assay [1] and 0.211 ± 0.0594 fold-change vs cycle 0 in assay [2].

With CCCGAG, the results for the binding signal in assay [1] and in assay [2] were 0.2602 ± 0.00145 fold-change vs cycle 0 and 0.386 ± 0.0692 fold-change vs cycle 0, respectively.
